Drawing on ChEMBL document CHEMBL3988442, “University of Dundee, Small-Polar-MMV Screening Library” (2021), this text covers Percent Effect for twelve compounds.

Parameters in all cases: scale not given: direction of the effect not stated beside the values
Test [1] deals with Protein translocase subunit SecA (Escherichia coli (strain K12)) (UniProt P10408). Briefly: Assay to Identify E. coli SecA ATPase Inhibitors. The test is classed as functional. To be noted: 30 µM.
Test [2] concerns the target T1, Ubiquitin-activating enzyme e1, putative (Leishmania donovani (strain BPK282A1)) (UniProt E9BSI1).
T1 sequence (whole entry): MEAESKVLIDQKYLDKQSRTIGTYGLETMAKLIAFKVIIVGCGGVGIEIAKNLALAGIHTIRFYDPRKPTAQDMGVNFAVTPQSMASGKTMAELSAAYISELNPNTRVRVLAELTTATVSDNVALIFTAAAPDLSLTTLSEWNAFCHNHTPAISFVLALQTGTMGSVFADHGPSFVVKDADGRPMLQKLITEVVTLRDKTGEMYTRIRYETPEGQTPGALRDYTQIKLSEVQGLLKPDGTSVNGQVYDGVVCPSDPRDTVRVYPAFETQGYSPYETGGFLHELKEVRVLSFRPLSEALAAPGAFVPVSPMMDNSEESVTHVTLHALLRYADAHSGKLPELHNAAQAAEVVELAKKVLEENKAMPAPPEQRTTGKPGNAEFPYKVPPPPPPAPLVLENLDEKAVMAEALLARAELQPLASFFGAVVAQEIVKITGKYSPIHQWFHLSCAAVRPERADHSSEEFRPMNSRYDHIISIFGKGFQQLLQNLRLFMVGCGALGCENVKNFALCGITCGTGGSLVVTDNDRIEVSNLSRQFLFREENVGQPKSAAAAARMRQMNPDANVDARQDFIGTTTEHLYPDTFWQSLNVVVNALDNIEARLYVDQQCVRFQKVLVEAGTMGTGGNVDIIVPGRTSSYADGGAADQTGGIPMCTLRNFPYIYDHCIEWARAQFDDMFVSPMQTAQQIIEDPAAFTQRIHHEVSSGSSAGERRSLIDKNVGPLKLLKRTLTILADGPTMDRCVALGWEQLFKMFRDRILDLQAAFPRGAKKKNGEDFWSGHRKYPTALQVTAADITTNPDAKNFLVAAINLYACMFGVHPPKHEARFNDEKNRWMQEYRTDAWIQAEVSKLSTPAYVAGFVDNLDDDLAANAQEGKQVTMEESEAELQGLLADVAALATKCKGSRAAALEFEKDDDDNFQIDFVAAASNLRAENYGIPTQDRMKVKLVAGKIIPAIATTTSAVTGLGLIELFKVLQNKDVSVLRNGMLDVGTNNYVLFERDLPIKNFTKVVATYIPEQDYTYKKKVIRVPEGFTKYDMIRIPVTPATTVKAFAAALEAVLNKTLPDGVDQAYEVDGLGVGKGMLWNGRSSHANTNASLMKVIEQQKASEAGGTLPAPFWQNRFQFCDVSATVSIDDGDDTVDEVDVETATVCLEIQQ
Kind of test: Leishmania donovani Ubiquitin Activating Enzyme (LdE1). It is filed as functional. The settings on record: 30 µM.

The target of test [3] is Sialic acid-binding Ig-like lectin 9 (Homo sapiens) (UniProt Q9Y336). Briefly: Hs-Siglec9 ALPHAscreen SOP 20170721. To be noted: 10 µM.
A further test has as its system Trypanosoma cruzi. Kind of test: Trypanosoma cruzi phosphomannomutase and mannose-1-phosphate guanylyltransferase assay. The test is classed as functional. The settings on record: 10 µM.
The target of test [4] is T2, Arginase-2, mitochondrial (Homo sapiens) (UniProt P78540).
T2 sequence (whole entry): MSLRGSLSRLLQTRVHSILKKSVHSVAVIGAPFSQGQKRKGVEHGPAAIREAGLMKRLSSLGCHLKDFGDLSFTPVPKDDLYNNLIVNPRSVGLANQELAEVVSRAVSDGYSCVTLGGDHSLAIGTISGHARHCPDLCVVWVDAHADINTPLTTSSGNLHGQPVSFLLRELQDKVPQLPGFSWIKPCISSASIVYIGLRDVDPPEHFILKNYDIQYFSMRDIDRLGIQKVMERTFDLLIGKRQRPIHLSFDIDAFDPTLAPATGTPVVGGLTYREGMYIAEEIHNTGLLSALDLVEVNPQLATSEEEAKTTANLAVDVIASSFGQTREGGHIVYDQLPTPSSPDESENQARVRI
Kind of test: in vitro enzyme assay to detect the production of urea directly proportional to the activity of Arginase II. Also: in the data most compounds retested in dose-response had high values. The test is classed as functional. The settings on record: 33.3 µM.

Test [5] addresses T3, Proteasome subunit beta (Trypanosoma cruzi) (UniProt O96673).
T3 sequence (whole entry): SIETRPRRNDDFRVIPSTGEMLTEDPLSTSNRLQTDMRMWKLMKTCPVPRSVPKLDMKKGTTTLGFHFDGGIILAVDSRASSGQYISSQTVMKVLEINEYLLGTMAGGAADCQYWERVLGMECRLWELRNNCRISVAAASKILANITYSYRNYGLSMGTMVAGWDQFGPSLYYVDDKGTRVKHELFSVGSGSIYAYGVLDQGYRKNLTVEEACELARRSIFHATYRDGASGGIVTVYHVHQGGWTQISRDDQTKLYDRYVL
Briefly: Trypanosoma cruzi proteasome chymotrypsin-like activity (TcProtChymo) assay. Also: in the data most compounds retested in dose-response had high values. To be noted: 9.37 µM. It is filed as functional.

The species named for the next test is Homo sapiens. Kind of test: To identify inhibition of the IFN signalling (Jak-Stat) pathway via expression of an eGFP reporter gene under the control of an IFN-stimulated response element (ISRE) containing MxA promoter. It is filed as functional. The settings on record: 30 µM. (A reporter such as luciferase makes a cellular process visible.)
The target in test [6] is T4, Tyrosyl-tRNA synthetase, putative (Trypanosoma cruzi (strain CL Brener)) (UniProt Q4DSP6).
T4 sequence (whole entry): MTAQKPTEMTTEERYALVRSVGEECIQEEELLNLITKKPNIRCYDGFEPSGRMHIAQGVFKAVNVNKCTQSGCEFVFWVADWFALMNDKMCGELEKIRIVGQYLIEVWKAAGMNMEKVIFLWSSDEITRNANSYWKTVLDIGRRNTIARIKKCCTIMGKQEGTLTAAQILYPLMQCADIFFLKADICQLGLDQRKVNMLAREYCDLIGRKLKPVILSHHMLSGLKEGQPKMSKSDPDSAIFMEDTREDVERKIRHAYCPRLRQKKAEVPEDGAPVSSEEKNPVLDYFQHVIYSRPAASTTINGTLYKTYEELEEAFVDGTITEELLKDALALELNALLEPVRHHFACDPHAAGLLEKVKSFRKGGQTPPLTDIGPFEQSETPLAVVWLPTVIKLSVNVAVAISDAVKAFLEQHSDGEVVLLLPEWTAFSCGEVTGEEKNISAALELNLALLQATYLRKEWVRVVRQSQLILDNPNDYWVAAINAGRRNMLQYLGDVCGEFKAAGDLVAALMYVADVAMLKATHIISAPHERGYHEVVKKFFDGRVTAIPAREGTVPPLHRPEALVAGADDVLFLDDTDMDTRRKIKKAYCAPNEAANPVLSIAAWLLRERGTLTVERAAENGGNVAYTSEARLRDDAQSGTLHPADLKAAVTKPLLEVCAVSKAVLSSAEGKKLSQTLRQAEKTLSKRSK
Briefly: Trypanosoma cruzi tyrosyl tRNA synthetase (TcYRS) _High Tyrosine SOP. Also: in the data most compounds retested in dose-response had high values. It is filed as functional. The settings on record: 30 µM.

In test [7] the target is T4, Tyrosyl-tRNA synthetase, putative (Trypanosoma cruzi (strain CL Brener)). Briefly: Trypanosoma cruzi tyrosyl tRNA synthetase (TcYRS) SOP. The test is classed as functional. The settings on record: 30 µM.
Test [8] has as its target Chromo domain-containing protein 1 (Saccharomyces cerevisiae (strain ATCC 204508 / S288c) (Baker's yeast)) (UniProt P32657). Briefly: ScCHD-1 Enzyme Inhibition Assay. Also: in the data most compounds retested in dose-response had high values. It is filed as functional. To be noted: 30 µM.

For part of these data: Potency and affinity values are given separately.

Chain of Sialic acid-binding Ig-like lectin 9 (Homo sapiens) (Q9Y336 whole entry): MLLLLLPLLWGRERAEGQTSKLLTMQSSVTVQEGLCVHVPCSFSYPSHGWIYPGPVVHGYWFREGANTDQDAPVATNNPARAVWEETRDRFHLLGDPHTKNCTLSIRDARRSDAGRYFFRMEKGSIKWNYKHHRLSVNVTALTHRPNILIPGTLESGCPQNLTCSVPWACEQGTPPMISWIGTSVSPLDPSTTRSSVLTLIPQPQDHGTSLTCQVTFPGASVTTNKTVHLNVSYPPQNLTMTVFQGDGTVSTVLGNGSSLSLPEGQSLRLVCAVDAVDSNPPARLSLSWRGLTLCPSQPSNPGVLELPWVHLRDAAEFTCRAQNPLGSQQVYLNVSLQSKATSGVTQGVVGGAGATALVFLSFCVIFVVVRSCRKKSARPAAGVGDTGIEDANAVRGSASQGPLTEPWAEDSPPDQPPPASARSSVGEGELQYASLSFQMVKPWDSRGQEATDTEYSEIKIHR
Chain of Protein translocase subunit SecA (Escherichia coli (strain K12)) (P10408 whole entry): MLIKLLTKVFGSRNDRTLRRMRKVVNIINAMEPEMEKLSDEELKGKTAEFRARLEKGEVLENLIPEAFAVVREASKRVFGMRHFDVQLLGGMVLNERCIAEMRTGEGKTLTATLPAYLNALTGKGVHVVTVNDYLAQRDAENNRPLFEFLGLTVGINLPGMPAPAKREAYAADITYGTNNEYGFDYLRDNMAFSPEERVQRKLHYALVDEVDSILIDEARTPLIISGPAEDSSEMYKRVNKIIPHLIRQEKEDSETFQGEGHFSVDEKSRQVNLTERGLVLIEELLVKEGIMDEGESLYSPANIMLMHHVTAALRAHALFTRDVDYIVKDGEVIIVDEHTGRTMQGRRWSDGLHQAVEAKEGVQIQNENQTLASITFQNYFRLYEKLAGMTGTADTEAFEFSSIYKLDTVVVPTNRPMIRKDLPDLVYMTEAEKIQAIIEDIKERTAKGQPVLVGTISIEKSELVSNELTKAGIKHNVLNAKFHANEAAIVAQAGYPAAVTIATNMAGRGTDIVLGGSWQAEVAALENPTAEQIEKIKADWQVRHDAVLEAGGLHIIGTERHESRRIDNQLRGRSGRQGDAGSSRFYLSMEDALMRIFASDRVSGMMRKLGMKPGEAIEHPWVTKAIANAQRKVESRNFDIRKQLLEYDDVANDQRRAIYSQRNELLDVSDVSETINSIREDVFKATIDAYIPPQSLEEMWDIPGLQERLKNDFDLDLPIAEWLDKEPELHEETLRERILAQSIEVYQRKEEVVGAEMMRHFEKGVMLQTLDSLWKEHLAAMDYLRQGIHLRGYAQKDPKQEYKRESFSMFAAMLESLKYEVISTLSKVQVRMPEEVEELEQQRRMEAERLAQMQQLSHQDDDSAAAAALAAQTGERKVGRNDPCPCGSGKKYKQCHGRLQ
Chain of Chromo domain-containing protein 1 (Saccharomyces cerevisiae (strain ATCC 204508 / S288c) (Baker's yeast)) (P32657 whole entry, the tested form may be a part): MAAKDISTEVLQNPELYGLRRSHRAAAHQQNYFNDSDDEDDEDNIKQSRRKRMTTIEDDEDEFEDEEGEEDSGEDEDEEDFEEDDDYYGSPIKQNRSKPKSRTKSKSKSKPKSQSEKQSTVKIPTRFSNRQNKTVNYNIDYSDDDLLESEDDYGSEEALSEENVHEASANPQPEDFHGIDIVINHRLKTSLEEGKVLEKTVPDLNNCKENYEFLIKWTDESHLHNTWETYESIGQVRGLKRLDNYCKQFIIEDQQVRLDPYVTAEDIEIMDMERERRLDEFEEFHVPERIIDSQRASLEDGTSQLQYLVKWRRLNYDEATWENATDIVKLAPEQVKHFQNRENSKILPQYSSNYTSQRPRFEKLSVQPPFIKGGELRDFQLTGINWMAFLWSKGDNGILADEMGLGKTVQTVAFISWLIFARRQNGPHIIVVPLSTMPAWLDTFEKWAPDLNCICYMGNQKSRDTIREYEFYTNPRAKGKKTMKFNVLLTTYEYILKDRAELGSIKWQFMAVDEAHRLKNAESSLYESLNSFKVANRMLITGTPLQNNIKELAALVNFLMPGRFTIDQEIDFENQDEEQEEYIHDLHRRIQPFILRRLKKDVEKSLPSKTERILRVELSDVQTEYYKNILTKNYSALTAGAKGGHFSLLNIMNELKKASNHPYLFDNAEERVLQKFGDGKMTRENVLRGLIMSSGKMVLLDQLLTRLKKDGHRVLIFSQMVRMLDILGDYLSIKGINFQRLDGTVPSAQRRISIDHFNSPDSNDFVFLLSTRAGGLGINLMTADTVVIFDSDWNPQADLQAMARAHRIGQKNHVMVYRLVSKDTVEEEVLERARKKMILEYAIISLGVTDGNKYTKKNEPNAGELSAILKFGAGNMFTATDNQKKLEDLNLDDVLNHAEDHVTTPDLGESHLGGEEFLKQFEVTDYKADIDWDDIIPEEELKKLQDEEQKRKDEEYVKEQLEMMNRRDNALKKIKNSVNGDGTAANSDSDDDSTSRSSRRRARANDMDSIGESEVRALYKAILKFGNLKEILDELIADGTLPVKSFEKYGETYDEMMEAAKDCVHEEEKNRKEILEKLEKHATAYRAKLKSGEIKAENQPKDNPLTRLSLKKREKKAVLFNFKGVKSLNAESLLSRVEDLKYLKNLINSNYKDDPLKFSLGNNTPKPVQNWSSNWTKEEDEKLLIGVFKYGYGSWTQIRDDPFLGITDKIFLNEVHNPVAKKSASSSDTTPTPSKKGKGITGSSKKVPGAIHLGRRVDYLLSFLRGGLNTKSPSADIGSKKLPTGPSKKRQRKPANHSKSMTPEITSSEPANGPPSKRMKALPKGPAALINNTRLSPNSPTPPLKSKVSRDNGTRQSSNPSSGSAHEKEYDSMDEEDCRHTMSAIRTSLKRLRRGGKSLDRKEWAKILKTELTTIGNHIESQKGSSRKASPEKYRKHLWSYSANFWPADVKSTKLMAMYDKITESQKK

Consider `OC(CN1CCOCC1)CN1CCc2c(ncn2C2CC2)C1` (stereo not given), for which the Percent Effect in [1] is -2.85%; in [2] it was 26.7%; in test [3] it was -6.52%; in the test with Trypanosoma cruzi it was -1.21%; in [4], -4.88%; in test [5], 14.3%. The Percent Effect in the test filed under Homo sapiens is 17.9%; in [6], 1.58%; in test [7] it was 7.69%; in test [8], -10.6%.
On to `CN(C)C[C@@H]1C[C@@H]2CN(C(=O)c3ccoc3)CC[C@@H]2N1CC1CC1`, for which the Percent Effect is -7.24% in test [1]; 11.7% in test [2]; 1.31% in [3]; -6.19% in the test on Trypanosoma cruzi; 0.913% in [4]; 0.429% in [5]. For the same compound, the Percent Effect in the test listed under Homo sapiens was 11.2%; in test [6], -4.83%; in [7], -2.5%; in test [8], -4.24%.
`COCCCN1CC2(CCCCN2C(=O)c2ccsc2)CC1=O` (stereo not given): the Percent Effect in test [1] was 0.227%; in test [2], 3.9%; in test [3], 1.99%; in the test with Trypanosoma cruzi, 2.44%; in test [4] it was 1.83%; in [5] it was 0.601%. For the same compound, the Percent Effect in the test listed under Homo sapiens came out at 15.2%; in test [6], 0%; in [7], 7.5%; in test [8], 2.21%.
Consider `CC(C)(C)n1ncc2c1NC(=O)CC2c1ccsc1` (stereo not given), for which the Percent Effect in test [1] was -1.95%; in [2], 2.7%; in test [3], -2.29%; in the test on Trypanosoma cruzi, -7.47%; in test [4], 5.94%; in test [5] it was 13.2%. The Percent Effect in the test filed under Homo sapiens was 15.1%; in test [6], 4.79%; in [7], 9.76%; in test [8], -1.82%.
As to `Cc1cc(C)n(CC2CN(Cc3nc(-c4ccco4)no3)CCO2)n1` (stereo not given), the Percent Effect in test [1] was -4.45%; in test [2], 23.4%; in [3], 7.28%; in the test on Trypanosoma cruzi it was 5.78%; in test [4], 1.43%; in [5], 8.25%. Moreover, the Percent Effect in the test listed under Homo sapiens is 12.5%; in test [6], 5.88%; in test [7], 23.5%; in test [8], -11.8%.
With `Cn1cc(NC(=O)N2CCC(CN3CCCC3)CC2)ccc1=O`, the Percent Effect in test [1] was -0.732%; in test [2], 7.69%; in [3], 7.22%; in the test with Trypanosoma cruzi it was -1.78%; in [4], 11.1%; in test [5], 1.79%. In addition, the Percent Effect in the test filed under Homo sapiens worked out at 14.5%; in [6], 3.35%; in [7], 6.02%; in test [8], 0.924%.
As for `CNC(=O)COc1ccccc1CNC1CCc2ncnn2C1` (stereo not given), the Percent Effect in test [1] is -1.08%; in test [2], 2.56%; in test [3], -25.1%; with Trypanosoma cruzi, 6.67%; in test [4], -1.23%; in test [5], 18.7%. The Percent Effect in the test filed under Homo sapiens was 13.3%; in [6] it was 6.22%; in test [7] it was 20.5%; in test [8] it was 44.8%.
With `COc1ccc(C[C@H]2CN(C(=O)c3ccncc3)CC[C@@H]2OC)cc1`, the Percent Effect in test [1] is -3.87%; in test [2], 11.7%; in [3] it was 0.155%; with Trypanosoma cruzi, -6.57%; in test [4], -11.4%; in [5], 6.61%. For the same compound, the Percent Effect is 11.4% in the test filed under Homo sapiens, -2.9% in [6], -2.5% in test [7] and -10.3% in [8].
Turning to `Cc1nc(C(=O)N2CCC(Cc3cnc4[nH]ccc4c3)C2)co1` (stereo not given), the Percent Effect in [1] is -3.17%; in test [2], 6.67%; in test [3], -5.86%; with Trypanosoma cruzi it was -1.97%; in test [4], -4.87%; in test [5] it was 10.5%. Besides, the Percent Effect in the test filed under Homo sapiens is 26.2%; in [6], -2.12%; in test [7], -2.5%; in test [8], -18.2%.
Consider `CCOC1COC2(CCN(Cc3cccc(F)c3)CC2)C1` (stereo not given), for which the Percent Effect in test [1] was -1.34%; in test [2], 14.3%; in test [3], -2.76%; with Trypanosoma cruzi it was -1.13%; in test [4] it was 0.457%; in test [5] it was 5.75%. In addition, the Percent Effect in the test filed under Homo sapiens is 21.4%; in [6], 2.9%; in test [7] it was 7.5%; in test [8], -7.79%.
Take `Cc1csc2ncc(-c3ccnc(N4CCCC[C@@H]4CO)n3)c(=O)n12`: the Percent Effect in [1] was -2.72%; in test [2], -16%; in test [3] it was -2.59%; in the test on Trypanosoma cruzi it was -2.41%; in test [4], 0%; in [5], 7.72%. The Percent Effect was 19.8% in the test filed under Homo sapiens, -3.68% in test [6], -12.8% in test [7] and -17.9% in [8].
For `CN(C)CC1CN(Cc2coc(-c3cccs3)n2)CCO1` (stereo not given), the Percent Effect in [1] was -1.09%; in test [2], 13.3%; in [3], -3.06%; in the test with Trypanosoma cruzi it was -2.41%; in test [4], 2.22%; in [5], 11.8%. For the same compound, the Percent Effect in the test filed under Homo sapiens is 15.3%; in test [6], -0.526%; in test [7], 5.13%; in test [8] it was -10.9%.
